GDH-TPI inh = counter-screen for M. tuberculosis FBA inhibitors: GDH-TPI coupled enzymes; 1.2% of 360,000 active; inhibition, % at 4.8 µM; GDH-TPI coupled enzyme counterscreen, NADH absorbance;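 also: 0% = DMSO wells and 100% = wells lacking the enzyme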
Mtb FBA inh = Mtb fructose-bisphosphate aldolase inhibition. P9WQA3. purified M. tuberculosis FBA, fluorescence read-out. inhibition, % at 1 µM. 2.3% of 360,000 active; in the data active = inhibition above about 27%;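 also: 0% = vehicle and 100% = reference inhibitor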
Target sequence (P9WQA3 whole entry, looked up): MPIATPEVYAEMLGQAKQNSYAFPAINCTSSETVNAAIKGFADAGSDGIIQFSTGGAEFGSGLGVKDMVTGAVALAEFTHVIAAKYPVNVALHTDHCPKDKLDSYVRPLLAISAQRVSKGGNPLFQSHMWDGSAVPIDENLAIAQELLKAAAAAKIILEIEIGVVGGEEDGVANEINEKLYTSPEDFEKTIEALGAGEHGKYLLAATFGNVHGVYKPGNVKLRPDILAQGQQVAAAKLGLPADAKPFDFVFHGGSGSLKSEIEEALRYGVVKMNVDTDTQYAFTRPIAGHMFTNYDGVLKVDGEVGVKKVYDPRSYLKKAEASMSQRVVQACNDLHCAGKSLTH
RecA intein inh = inhibitors of M. tuberculosis RecA intein splicing. inhibition, % (no concentration beside the values). P9WHJ3. 0.75% of 290,000 active. cell-free RecA intein splicing, fluorescence. AID 2221; in the data active = inhibition above about 30%;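 also: 0% = vehicle wells and 100% = reference inhibitor control wells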
CCHFV vOTU inh = blocks the CCHF virus ovarian tumor domain protease | CCHFV vOTU protease, Pep-AMC fluorescence | inhibition, % at 11.5 µM | 0.55% of 370,000 active | AID 651958; also: 0% = vehicle wells with enzyme and 100% = no enzyme wells
Numbers without * were called inactive; i = inactive; nt = no result given; + = active, no number. Hits are enriched below; roughly 4.2% of the tested compounds scored in any of these assays. Rule as the data show it, unless noted: active = inhibition above about 30%; inactive = the rest.

SMILES	GDH-TPI inh	Mtb FBA inh	RecA intein inh	CCHFV vOTU inh
O=C(NN=Cc1ccc(O)cc1)c1ccccc1NS(=O)(=O)c1cccs1	37*	4	nt	18
O=C(c1cccc(-c2cncc3nccn23)c1)N1CCOCC1	8	+	nt	-114
COc1ccc(C(=O)NCCNc2nc3c(C)cccc3cc2C#N)cc1	4	20	-7	-26
COc1cc(N/N=C/c2ccccc2O)ncn1	47*	3	-3	15
Clc1ccc(/C=N/Nc2ncnc3nc[nH]c23)cc1	20	-2	-2	-2
COC(CNC(=O)Cc1c(C)nc2c(-c3ccccc3)c(C)nn2c1C)OC	-2	-12	-1	5
Cc1cc(=O)oc(C)c1C(=O)NCCNC(=O)c1c(C)cc(=O)oc1C	-5	4	1	7
COC(=O)C1=C(C)N(Cc2cccc(C(F)(F)F)c2)C(=NCc2ccc3c(c2)OCO3)NC1c1ccc(F)cc1 (centres undefined)	nt	nt	nt	26
CCOCCCNc1nc2nc3ccc(C)cn3c(=O)c2cc1C(=O)NCC1CCCO1 (centres undefined)	-8	+	i	-293
COc1cccc(/C=N/Nc2nn3cnnc3c3ccccc23)c1O	32*	2	-2	18
COc1ccc(-c2cc(-c3ccccc3)c(C#N)c(S(C)=O)n2)cc1 (centres undefined)	31*	+	-3	-199
CC1(C(=O)NCC2CCOCC2)Cc2c(-c3cccc(C(F)(F)F)c3)ccnc2O1 (centres undefined)	4	4	nt	2
O=C(CSc1nnc(-c2ccccn2)o1)Nc1ccccc1F	-4	-2	-3	-6
C=CCn1c(=N)c(C(=O)NCCCOC)cc2c(=O)n3cc(C)ccc3nc21	14	+	i	-314
O=C(C(=Cc1ccc(F)cc1)C(=O)c1ccccc1)c1ccccc1	nt	2	nt	3
O=C(Nc1cccc2ccccc12)c1cccc(F)c1	-7	1	2	10
CCOc1cc(C(=S)N2CCOCC2)ccc1OC(=O)c1cc(OC)c(OC)c(OC)c1	-6	3	0	-7
CCC(=O)Nc1ccc2oc(-c3cccnc3)nc2c1	25	172*	2	-40
CCN(CC)CCNC(=O)CSc1c2c(nc3cc(Cl)ccc13)CCCC2	14	-2	35*	3
O=c1cc(CN2CCOCC2)c2cc(Cl)c(O)cc2o1	-1	+	-203	-379
O=c1[nH]c(/C=C\c2ccc(O)cc2)nc(O)c1[N+](=O)[O-]	41*	-10	0	7
CC1(C)Cc2ccccc2-c2nc(NCCCO)n(-c3ccccc3)c(=O)c21	6	198*	-1	-192
Nc1cccc(-c2cccc3nncn23)c1	20	2	nt	2
Cc1nn(-c2ccccc2)c2c1C1(C(=O)N(C)c3ccccc31)C(C#N)=C(N)O2 (centres undefined)	8	-1	18	-3
CC1COCC(C)N1S(=O)(=O)c1ccc2c(c1)CCN2C(=O)C1CCC1 (centres undefined)	nt	nt	nt	-7
SMILES	GDH-TPI inh	Mtb FBA inh	RecA intein inh	CCHFV vOTU inh
COc1ccc(-c2nc3ccc([N+](=O)[O-])cc3[nH]2)cc1	19	-4	2	13
O=C(CCCCn1ccc(=O)[nH]c1=O)Nc1ccc(O)c(C(=O)O)c1	9	25	nt	-14
COc1ccc(-n2ncc3c2CC(C)(C)CC3NC(=O)C2=CC(=O)CC(C)(C)O2)cc1 (centres undefined)	-3	153*	1	12
COc1ccccc1N1C(=O)C(Cl)=C(N2CCCC2)C1=O	11	-2	-1	-1
C/C=C(/C)C(=O)O[C@@H]1[C@H](OC(=O)C=C(C)C)c2c(ccc3ccc(=O)oc23)OC1(C)C	13	3	1	25
COC(=O)c1c(N)n(CCCN2CCOCC2)c2nc3ccccc3nc12	2	158*	-138	-188
CCOc1cc(/C=N/NC(=O)c2cccnc2)ccc1O	38*	-10	-1	4
COc1ccc(C(=O)C(CN2CCOCC2)c2ccccc2)cc1 (centres undefined)	16	2	4	4
CCC(CC)C1C(C#N)=C(N)Oc2n[nH]c(-c3ccccc3)c21 (centres undefined)	9	0	4	19
CCOCCCn1c(=NC(=O)c2ccco2)c(C(=O)OCC)cc2c(=O)n3cccc(C)c3nc21	17	+	-177	-180
O=C(Cc1cccc([N+](=O)[O-])c1)Nc1ccc(C(=O)N2CCCCC2)cc1	2	1	nt	-6
COCCCNC(=O)/C(=C\c1cccn1C)NC(=O)c1cccs1	34*	3	-2	-5
Cc1cc(C(=O)N/N=C/C=C/c2ccccc2)n[nH]1	61*	-1	0	10
O=C(Nc1cccnc1)c1cc2c(ccc3ccccc32)o1	32*	0	-1	nt
COC(=O)c1ccc(Cn2ccc3ccc(-c4ccc5ccn(Cc6ccc(OC)cc6)c5c4)cc32)cc1	nt	nt	nt	11
O=C(CN1C(=O)S/C(=C\c2ccc(C(=O)O)cc2)C1=O)Nc1ccccc1	35*	0	0	16
O=C(NCCN1CCOCC1)c1ccc2c(c1)N(Cc1ccccc1)CCS2	9	118*	-10	-142
O=C(NC1CCS(=O)(=O)C1)c1ccc(Br)o1 (centres undefined)	-2	-1	2	7
Cc1cccc(-n2c(N)c(C(=O)NCCN3CCOCC3)c3nc4ccccc4nc32)c1	nt	nt	-316	-85
CSc1nnc(NC(=O)c2ccco2)s1	12	2	-1	-5
CCOC(=O)N1CCC(Nc2nc3ccccc3nc2NS(=O)(=O)c2ccc(Cl)cc2)CC1	42*	5	-3	2
CN(Cc1ccccc1)c1ccc(S(=O)(=O)N2CCC(C(=O)O)CC2)cc1[N+](=O)[O-]	1	+	2	10
CCC(=O)N(C)CCc1cc2c(c(OC)c1/C=N/Nc1ccc(C(=O)O)cc1)OCO2	51*	-2	-2	9
CC/C(=N/NC(=O)c1ccccc1O)c1c(C)[nH]n(-c2ccccc2)c1=O	31*	0	27	7
O=C(Cn1cc(C(=O)c2ccco2)c2ccccc21)Nc1ccccc1	34*	-3	-1	4
SMILES	GDH-TPI inh	Mtb FBA inh	RecA intein inh	CCHFV vOTU inh
CCc1ccc2oc(-c3ccc(OC)cc3)cc(=Nc3cccc(C(=O)O)c3)c2c1	22	+	8	-179
CSc1ccc(/C=C2\CCn3c2nc2cc(C(=O)O)ccc2c3=O)cc1	63*	7	-24	-13
N#C/C(=C\c1ccncc1)c1nc2ccccc2o1	6	10	28	-36
CCCOc1cccc(-c2nc3ccccc3c(=O)o2)c1	-5	-2	43*	9
CCOc1ccccc1N1CCN(CC(=O)Nc2nccs2)CC1	5	-2	nt	-1
C=CCOc1ccc(/C=C/C(=O)OCC(=O)NCC(=O)Nc2c(C)cc(C)cc2C)cc1	10	0	7	1
